Source: PubChem BioAssay AID651840 (Vanderbilt Specialized Chemistry Center, 2012)
Measured potencies and affinities stand elsewhere. The source made the active and inactive calls.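 The calls were made as follows: active = mean concentration giving half inhibition of the glutamate calcium response below 30 µM; inactive = the rest.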

What follows are compounds tested against Metabotropic glutamate receptor 3 (Rattus norvegicus) (UniProt P31422) (assay: mGlu3 NAM potency via calcium readout, dose response, mGlu3 NAM project, TREx293 cells, Galpha15, calcium flux (AID 651840)). Conditions: TREx293 mGlu3/Galpha15, calcium fluorescence, glutamate EC80.
Metabotropic glutamate receptor 3 (Rattus norvegicus), sequence (P31422 whole entry, looked up): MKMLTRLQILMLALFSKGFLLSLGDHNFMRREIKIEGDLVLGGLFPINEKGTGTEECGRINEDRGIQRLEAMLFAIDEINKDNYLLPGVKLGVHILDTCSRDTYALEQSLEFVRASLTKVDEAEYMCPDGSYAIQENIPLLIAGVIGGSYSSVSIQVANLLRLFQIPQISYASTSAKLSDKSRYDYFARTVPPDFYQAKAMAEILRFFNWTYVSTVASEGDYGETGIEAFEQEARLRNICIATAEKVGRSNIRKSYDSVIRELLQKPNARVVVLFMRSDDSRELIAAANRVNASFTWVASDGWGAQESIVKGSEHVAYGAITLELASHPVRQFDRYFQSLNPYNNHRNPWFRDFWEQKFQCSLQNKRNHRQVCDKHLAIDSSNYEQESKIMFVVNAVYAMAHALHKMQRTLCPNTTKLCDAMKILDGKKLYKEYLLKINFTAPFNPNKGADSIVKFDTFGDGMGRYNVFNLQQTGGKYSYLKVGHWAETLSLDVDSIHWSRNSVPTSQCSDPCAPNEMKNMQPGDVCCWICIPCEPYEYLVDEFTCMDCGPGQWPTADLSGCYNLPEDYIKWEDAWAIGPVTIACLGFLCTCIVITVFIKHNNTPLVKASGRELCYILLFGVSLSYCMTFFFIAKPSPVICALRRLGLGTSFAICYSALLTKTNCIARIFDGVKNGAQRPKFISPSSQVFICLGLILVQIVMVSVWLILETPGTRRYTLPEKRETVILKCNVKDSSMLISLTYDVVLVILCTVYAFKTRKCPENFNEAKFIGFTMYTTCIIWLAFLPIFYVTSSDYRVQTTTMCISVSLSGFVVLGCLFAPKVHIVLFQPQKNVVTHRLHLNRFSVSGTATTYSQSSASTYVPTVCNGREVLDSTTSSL

Structure (SMILES)	outcome
COc1cccc(COc2ccc(C(=O)N3CC(O)C3)cc2)c1	inactive
COc1ccc(C#Cc2ccc(C(=O)N3CCCC(O)(c4ccc(F)cc4)C3)cc2)cc1 (configuration not stated)	inactive
COc1ccc(C#Cc2ccc(C(=O)N3CCCC(O)(c4ccncc4)C3)cc2)cc1 (configuration not stated)	inactive
COc1ccc(C#Cc2ccc(C(=O)N3CCCC(O)(c4ccccc4)C3)cc2)cc1 (configuration not stated)	inactive
O=C(c1ccc2cc(-c3cccc(-c4ccccc4)c3)ccc2c1)N1CCCC(CO)C1 (configuration not stated)	inactive
COc1ccc(C#Cc2ccc(C(=O)N3CCCC(O)(c4ccccc4OC)C3)cc2)cc1 (configuration not stated)	inactive
COc1ccc(C#Cc2ccc(C(=O)N3CCCC(O)(c4ccc(Cl)cc4)C3)cc2)cc1 (configuration not stated)	inactive
COc1ccc(C#Cc2ccc(C(=O)N3CCCC(O)(CCC4OCCCO4)C3)cc2)cc1 (configuration not stated)	inactive
COc1ccc(C#Cc2ccc(C(=O)N3CCCC(O)(c4ccc5ccccc5c4)C3)cc2)cc1 (configuration not stated)	inactive
COc1ccc(C#Cc2ccc(C(=O)N[C@@H]3CCCNC3)cc2)cc1	inactive
COc1ccc(C#Cc2ccc(C(=O)N3CCCC(O)(c4cccc(OC)c4)C3)cc2)cc1 (configuration not stated)	inactive
COc1ccc(C#Cc2ccc(C(=O)N3CCCC(O)(c4cccc(F)c4)C3)cc2)cc1 (configuration not stated)	inactive
